Where “and” joins values, the source holds several entries; their conditions need not be identical. Equal values may be shown once. Hit rate of the full screen: of about 5,500 compounds, about 2,000 (36%) were called active. Another 18% or so got no clear call; they are omitted. No stated cut-off is given here; in the data, active means normalized growth mostly below about 0.91 (no sharp cut-off); inconclusive means no clear call, values can overlap the other calls; inactive means mostly above about 0.92. The list shows a part of the results.
Assay: chemical genetic growth profiling, strain panel (AID 1159580);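 further: tested at 20 µM; growth read once vehicle control cultures reached saturation at 30 °C; 1 = growth at the plate median or of vehicle wells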
Conditions: S. cerevisiae deletion strains, growth OD

CC(Cc1cccc(C(F)(F)F)c1)NCCOC(=O)c1ccccc1 (configuration not stated)
normalized growth (locus YAL013W, strain DEP1, stronger effect = lower value): 0.98 (inactive) | normalized growth (locus YAL021C, strain ccr4, stronger effect = lower value): 0.853 (active) | normalized growth (locus YAL026C, strain drs2, stronger effect = lower value): 0.582 (active) | normalized growth (locus YAL030W, strain snc1, stronger effect = lower value): 0.964 (inactive) | normalized growth (locus YBL061C, strain skt5, stronger effect = lower value): 0.968 (inactive) | normalized growth (locus YBR009C, strain hhf1, stronger effect = lower value): 0.953 (inactive) | normalized growth (locus YBR021W, strain FUR4, stronger effect = lower value): 0.513 (active) | normalized growth (locus YBR023C, strain chs3, stronger effect = lower value): 0.936 (inactive) | normalized growth (locus YBR171W, strain sec66, stronger effect = lower value): 0.975 (inactive) | normalized growth (locus YBR229C, strain ROT2, stronger effect = lower value): 1.01 (inactive) | normalized growth (locus YBR231C, strain swc5, stronger effect = lower value): 0.948 (inactive) | normalized growth (locus YBR279W, strain paf1, stronger effect = lower value): 0.964 (inactive) | normalized growth (locus YCL011C, strain gbp2, stronger effect = lower value): 0.971 (inactive) | normalized growth (locus YCL016C, strain dcc1, stronger effect = lower value): 0.969 (inactive) | normalized growth (locus YCL029C, strain bik1, stronger effect = lower value): 1.03 (inactive) | normalized growth (locus YCL061C, strain MRC1, stronger effect = lower value): 0.978 (inactive) | normalized growth (locus YCL069W, strain vba3, stronger effect = lower value): 0.967 (inactive) | normalized growth (locus YCR088W, strain abp1, stronger effect = lower value): 0.994 (inactive) | normalized growth (locus YDL005C, strain med2, stronger effect = lower value): 0.999 (inactive) | normalized growth (locus YDL035C, strain GPR1, stronger effect = lower value): 0.917 (inactive) | normalized growth (locus YDL040C, strain nat1, stronger effect = lower value): 0.994 (inactive) | normalized growth (locus YDL074C, strain BRE1, stronger effect = lower value): 0.914 (inactive) | normalized growth (locus YDL101C, strain DUN1, stronger effect = lower value): 0.996 (inactive) | normalized growth (locus YDL134C, strain PPH21, stronger effect = lower value): 0.958 (inactive) | normalized growth (locus YDL185W, strain tfp1, stronger effect = lower value): 1.02 (inactive) | normalized growth (locus YDL192W, strain arf1, stronger effect = lower value): 0.988 (inactive) | normalized growth (locus YDR001C, strain nth1, stronger effect = lower value): 0.992 (inactive) | normalized growth (locus YDR069C, strain doa4, stronger effect = lower value): 0.845 (active) | normalized growth (locus YDR101C, strain arx1, stronger effect = lower value): 0.999 (inactive) | normalized growth (locus YDR137W, strain rgp1, stronger effect = lower value): 0.916 (inactive) | normalized growth (locus YDR150W, strain NUM1, stronger effect = lower value): 0.997 (inactive) | normalized growth (locus YDR159W, strain sac3, stronger effect = lower value): 0.995 (inactive) | normalized growth (locus YDR162C, strain NBP2, stronger effect = lower value): 0.945 (inactive) | normalized growth (locus YDR195W, strain ref2): 1.01 (inactive) | normalized growth (locus YDR297W, strain sur2, stronger effect = lower value): 0.973 (inactive) | normalized growth (locus YDR318W, strain mcm21, stronger effect = lower value): 0.963 (inactive) | normalized growth (locus YDR334W, strain swr1, stronger effect = lower value): 0.997 (inactive) | normalized growth (locus YDR335W, strain msn5, stronger effect = lower value): 0.959 (inactive) | normalized growth (locus YDR388W, stronger effect = lower value): 0.811 (active) | normalized growth (locus YDR392W, strain spt3, stronger effect = lower value): 1.03 (inactive) | normalized growth (locus YDR502C, strain sam2, stronger effect = lower value): 0.974 (inactive) | normalized growth (locus YEL003W, strain gim4, stronger effect = lower value): 0.924 (inactive) | normalized growth (locus YEL037C, strain rad23, stronger effect = lower value): 0.973 (inactive) | normalized growth (locus YEL061C, strain CIN8 (second series), stronger effect = lower value): 0.988 (inactive) | normalized growth (locus YEL061C, strain CIN8, stronger effect = lower value): 0.993 (inactive) | normalized growth (locus YER015W, strain faa2, stronger effect = lower value): 0.899 (active) | normalized growth (locus YER016W, strain bim1, stronger effect = lower value): 1 (inactive) | normalized growth (locus YER110C, stronger effect = lower value): 1.01 (inactive) | normalized growth (locus YER111C, strain swi4, stronger effect = lower value): 0.997 (inactive) | normalized growth (locus YER155C, strain BEM2 (second series), stronger effect = lower value): 0.934 (inactive) | normalized growth (locus YER155C, strain BEM2, stronger effect = lower value): 1.02 (inactive) | normalized growth (locus YER167W, strain BCK2, stronger effect = lower value): 0.985 (inactive) | normalized growth (locus YFR010W, strain ubp6, stronger effect = lower value): 0.831 (active) | normalized growth (locus YGL078C, strain dbp3, stronger effect = lower value): 1.01 (inactive) | normalized growth (locus YGL086W, strain mad1, stronger effect = lower value): 0.953 (inactive) | normalized growth (locus YGL167C, strain pmr1, stronger effect = lower value): 0.991 (inactive) | normalized growth (locus YGL173C, strain kem1, stronger effect = lower value): 0.919 (inactive) | normalized growth (locus YGL227W, strain vid30, stronger effect = lower value): 0.995 (inactive) | normalized growth (locus YGL240W, strain doc1, stronger effect = lower value): 0.945 (inactive) | normalized growth (locus YGL248W, strain PDE1, stronger effect = lower value): 0.957 (inactive) | normalized growth (locus YGL253W, strain hxk2, stronger effect = lower value): 0.96 (inactive) | normalized growth (locus YGR078C, strain PAC10, stronger effect = lower value): 0.921 (inactive) | normalized growth (locus YGR135W, strain pre9, stronger effect = lower value): 0.914 (inactive) | normalized growth (locus YGR229C, strain SMI1, stronger effect = lower value): 0.612 (active) | normalized growth (locus YGR252W, strain gcn5, stronger effect = lower value): 0.923 (inactive) | normalized growth (locus YHR013C, strain ard1, stronger effect = lower value): 0.963 (inactive) | normalized growth (locus YHR027C, strain rpn1, stronger effect = lower value): 0.941 (inactive) | normalized growth (locus YHR030C, strain SLT2, stronger effect = lower value): 0.833 (active) and 0.974 (inactive) | normalized growth (locus YHR079C, strain IRE1 (second series), stronger effect = lower value): 1 (inactive) | normalized growth (locus YHR079C, strain IRE1, stronger effect = lower value): 0.981 (inactive) | normalized growth (locus YHR094C, strain hxt1, stronger effect = lower value): 1.02 (inactive) | normalized growth (locus YHR129C, strain ARP1, stronger effect = lower value): 1 (inactive) | normalized growth (locus YHR142W, strain chs7, stronger effect = lower value): 0.925 (inactive) | normalized growth (locus YHR200W, strain rpn10, stronger effect = lower value): 0.996 (inactive) | normalized growth (locus YIL066C, strain RNR3, stronger effect = lower value): 0.962 (inactive) | normalized growth (locus YIL073C, strain SPO22, stronger effect = lower value): 1.14 (inactive) | normalized growth (locus YIL125W, strain kgd1, stronger effect = lower value): 1.02 (inactive) | normalized growth (locus YIR030C, strain dcg1, stronger effect = lower value): 1 (inactive) | normalized growth (locus YJL092W, strain hpr5, stronger effect = lower value): 0.953 (inactive) | normalized growth (locus YJL095W, strain BCK1 (second series), stronger effect = lower value): 0.954 (inactive) | normalized growth (locus YJL095W, strain BCK1, stronger effect = lower value): 0.614 (active) and 0.976 (inactive) | normalized growth (locus YJL115W, strain asf1, stronger effect = lower value): 0.979 (inactive) | normalized growth (locus YJL129C, strain trk1, stronger effect = lower value): 0.997 (inactive) | normalized growth (locus YJL134W, strain LCB3, stronger effect = lower value): 1 (inactive) | normalized growth (locus YJL154C, strain vps35, stronger effect = lower value): 0.986 (inactive) | normalized growth (locus YJL164C, strain tpk1, stronger effect = lower value): 0.953 (inactive) | normalized growth (locus YJL166W, strain qcr8, stronger effect = lower value): 0.943 (inactive) | normalized growth (locus YJL168C, strain set2, stronger effect = lower value): 1 (inactive) | normalized growth (locus YJL187C, strain SWE1 (second series), stronger effect = lower value): 0.923 (inactive) | normalized growth (locus YJL187C, strain SWE1, stronger effect = lower value): 0.978 (inactive) | normalized growth (locus YJR043C, strain POL32, stronger effect = lower value): 1.04 (inactive) | normalized growth (locus YJR066W, strain TOR1, stronger effect = lower value): 0.879 (inactive)

— PubChem BioAssay AID1159580 (chemical genetic matrix, 2015)
